Source: PubChem BioAssay AID1210 (NMMLSC, 2008)
A number with no mark means an inactive call. Activity calls are given as the source filed them.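 How the source made its calls: active means blocks over 70% of labeled estradiol binding at 10 µM, or over a set limit at 100 nM; inactive means the rest.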

These compounds were tested against Estrogen receptor beta (Homo sapiens) (UniProt Q92731) (assay: ERbeta ligand binders by competition, primary screen, cell-based, Cos7 ERbeta-GFP, flow cytometry (AID 1210;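 further: 0% = DMSO vehicle wells and 100% = complete loss of labeled estradiol signal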)). Conditions: fluorescent estrogen binding, at 10 µM, hits give high values.
Chain of Estrogen receptor beta (Homo sapiens) (Q92731 whole entry, looked up): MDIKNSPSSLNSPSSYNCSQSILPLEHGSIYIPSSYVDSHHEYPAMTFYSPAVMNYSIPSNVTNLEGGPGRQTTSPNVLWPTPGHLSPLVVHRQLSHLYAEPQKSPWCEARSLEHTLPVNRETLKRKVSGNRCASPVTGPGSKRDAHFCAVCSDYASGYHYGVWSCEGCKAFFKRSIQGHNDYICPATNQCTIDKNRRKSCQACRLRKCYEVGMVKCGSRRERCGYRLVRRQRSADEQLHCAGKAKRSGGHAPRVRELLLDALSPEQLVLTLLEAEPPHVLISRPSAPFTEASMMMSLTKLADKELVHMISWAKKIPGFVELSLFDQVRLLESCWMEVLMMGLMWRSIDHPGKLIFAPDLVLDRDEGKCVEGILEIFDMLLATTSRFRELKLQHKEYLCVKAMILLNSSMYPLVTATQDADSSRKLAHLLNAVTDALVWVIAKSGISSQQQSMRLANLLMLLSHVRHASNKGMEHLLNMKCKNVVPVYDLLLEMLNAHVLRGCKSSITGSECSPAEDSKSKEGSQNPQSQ

| Structure (SMILES) | inhibition |
| --- | --- |
| CC(=O)c1ccc2c(c1)C1C(Cl)C(Sc3ccccc3[N+](=O)[O-])CC1C(c1ccccc1[N+](=O)[O-])N2 (stereo unspecified) | 36% |
| CCNCC1(c2ccc(OC)c(OC)c2)CCCC1 | 14% |
| O=C(O)c1cccc2c1NC(C(=O)O)C1CC(Sc3ccccc3[N+](=O)[O-])C(Cl)C21 (stereo unspecified) | 0% |
| COc1ccc2[nH]cc(CCN=C(N)N)c2c1 | 16% |
| CC1(C)CC(CCNCc2ccc3c(c2)OCO3)(Cc2ccccc2)CCO1 (stereo unspecified) | 16% |
| COc1ccc(C2(CN)CCCC2)cc1OC | 8% |
| Cc1ccc(S(=O)(=O)Cc2ccc(C(=O)N3CCC4(CC3)OCCO4)o2)cc1 | 56% |
| CCOc1ccccc1N1C(=O)NC(=O)C(CCc2ccncc2)(CCc2ccncc2)C1=O | 41% |
| C[C@H]1CCC[C@@H](O)CCC/C=C/c2cc(O)cc(O)c2C(=O)O1 | 71% (active) |
| Cc1ccc2c(c1Cl)NC(C(=O)O)C1CC(Sc3ccccc3[N+](=O)[O-])C(Cl)C21 (stereo unspecified) | 21% |
| COc1ccc(C2(CN)CCCC2)cc1 | 5% |
| O=C(O)c1cccc2c1NC(c1cccc([N+](=O)[O-])c1)C1CC(Sc3ccccc3[N+](=O)[O-])C(Cl)C21 (stereo unspecified) | 67% |
| O=C1C2CCN(CC2)C1Cc1ccc(O)cc1 (stereo unspecified) | 19% |
| O=C(O)c1ccc2c(c1)C1C(Cl)C(Sc3ccccc3[N+](=O)[O-])CC1C(c1cccc([N+](=O)[O-])c1)N2 (stereo unspecified) | 0% |
| COc1ccc(Cn2c(N)c(C(=O)NCc3ccco3)c3nc4ccccc4nc32)cc1 | 64% |
| COc1cc2c(cc1OC)CC(C)(C)NC2 | 11% |
| N=c1c[n+](CCc2ccc(O)cc2)[n-]o1 | 29% |
| CC(=O)c1ccc2c(c1)C1C(Cl)C(Sc3ccccc3[N+](=O)[O-])CC1C(c1ccccc1)N2 (stereo unspecified) | 33% |
| CC(=O)c1ccc2c(c1)C1C(Cl)C(Sc3ccccc3[N+](=O)[O-])CC1C(C(=O)O)N2 (stereo unspecified) | 34% |
| NC(=O)c1ccc(N=Nc2c(O)[nH]c(=O)[nH]c2=O)cc1 | 11% |
| COc1ccc(CC2NCCc3cc(OC)c(OC)cc32)cc1OC (stereo unspecified) | 10% |
